“And” between values parts separate entries of the source, which are not always exact repeats. Identical values can stand only once. Among all 5,500 compounds or so, about 2,000 (36%) were called active. About 18% were inconclusive and are not listed. Rule as the data show it: active = normalized growth mostly below about 0.91 (no sharp cut-off); inconclusive = no clear call, values can overlap the other calls; inactive = mostly above about 0.92. This is one part of the list.
Experiment: chemical genetic growth profiling, strain panel (AID 1159580);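 also: tested at 20 µM; growth read once vehicle control cultures reached saturation at 30 °C; 1 = growth at the plate median or of vehicle wells; lower values mean less growth of the strain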
Details: S. cerevisiae deletion strains, growth OD

Measured: normalized growth

NCCc1cnc[nH]1
inactive: locus YAL021C, strain ccr4, hits give low values 1.01 | locus YAL026C, strain drs2, hits give low values 1.01 | locus YAL030W, strain snc1, hits give low values 1.01 | locus YAL040C, strain CLN3, hits give low values 0.978 | locus YBL061C, strain skt5, hits give low values 1.02 | locus YBR009C, strain hhf1, hits give low values 1 | locus YBR021W, strain FUR4, hits give low values 1 | locus YBR023C, strain chs3, hits give low values 1.02 | locus YBR171W, strain sec66, hits give low values 1.03 | locus YBR229C, strain ROT2, hits give low values 1.01 | locus YBR231C, strain swc5, hits give low values 0.976 | locus YBR279W, strain paf1, hits give low values 1.02 | locus YCL011C, strain gbp2, hits give low values 1.03 | locus YCL016C, strain dcc1, hits give low values 1.01 | locus YCL029C, strain bik1, hits give low values 1.01 | locus YCL061C, strain MRC1, hits give low values 1.02 | locus YCL069W, strain vba3, hits give low values 1.01 | locus YCR088W, strain abp1, hits give low values 1.01 | locus YDL005C, strain med2, hits give low values 1.02 | locus YDL035C, strain GPR1, hits give low values 0.988 | locus YDL040C, strain nat1, hits give low values 1.02 | locus YDL074C, strain BRE1, hits give low values 1 | locus YDL101C, strain DUN1, hits give low values 1.01 | locus YDL185W, strain tfp1, hits give low values 1.02 | locus YDL192W, strain arf1, hits give low values 1.03 | locus YDR001C, strain nth1, hits give low values 1.01 | locus YDR069C, strain doa4, hits give low values 0.993 | locus YDR101C, strain arx1, hits give low values 0.997 | locus YDR137W, strain rgp1, hits give low values 1.03 | locus YDR159W, strain sac3, hits give low values 0.995 | locus YDR162C, strain NBP2, hits give low values 0.998 | locus YDR195W, strain ref2 0.994 | locus YDR297W, strain sur2, hits give low values 1.04 | locus YDR318W, strain mcm21, hits give low values 1.02 | locus YDR334W, strain swr1, hits give low values 1.02 | locus YDR335W, strain msn5, hits give low values 1.02 | locus YDR363W, strain ESC2, hits give low values 0.998 | locus YDR388W, hits give low values 1.01 | locus YDR392W, strain spt3, hits give low values 1 | locus YDR502C, strain sam2, hits give low values 1.01 | locus YEL003W, strain gim4, hits give low values 1.03 | locus YEL037C, strain rad23, hits give low values 1.02 | locus YEL061C, strain CIN8 (second series), hits give low values 1.02 | locus YEL061C, strain CIN8, hits give low values 0.995 | locus YER002W, strain NOP16, hits give low values 0.994 | locus YER015W, strain faa2, hits give low values 1.01 | locus YER016W, strain bim1, hits give low values 1 | locus YER110C, hits give low values 1.02 | locus YER111C, strain swi4, hits give low values 1.02 | locus YER155C, strain BEM2 (second series), hits give low values 1.03 | locus YER155C, strain BEM2, hits give low values 1.01 | locus YER167W, strain BCK2, hits give low values 0.989 | locus YFR010W, strain ubp6, hits give low values 1.01 | locus YGL078C, strain dbp3, hits give low values 1.02 | locus YGL086W, strain mad1, hits give low values 1 | locus YGL167C, strain pmr1, hits give low values 1.01 | locus YGL173C, strain kem1, hits give low values 1 | locus YGL227W, strain vid30, hits give low values 1.01 | locus YGL240W, strain doc1, hits give low values 1.01 | locus YGL248W, strain PDE1, hits give low values 1.01 | locus YGL253W, strain hxk2, hits give low values 1.01 | locus YGR078C, strain PAC10, hits give low values 1 and 0.997 | locus YGR135W, strain pre9, hits give low values 1.02 | locus YGR252W, strain gcn5, hits give low values 1.04 | locus YHR013C, strain ard1, hits give low values 1.06 | locus YHR027C, strain rpn1, hits give low values 1.01 | locus YHR030C, strain SLT2, hits give low values 0.985 and 1 | locus YHR079C, strain IRE1 (second series), hits give low values 1.01 | locus YHR079C, strain IRE1, hits give low values 1.03 | locus YHR094C, strain hxt1, hits give low values 1.01 | locus YHR129C, strain ARP1, hits give low values 1.01 | locus YHR142W, strain chs7, hits give low values 1.01 | locus YHR200W, strain rpn10, hits give low values 1.02 | locus YIL066C, strain RNR3, hits give low values 1.01 | locus YIL073C, strain SPO22, hits give low values 1.03 | locus YIL125W, strain kgd1, hits give low values 1.02 | locus YIR030C, strain dcg1, hits give low values 1.01 | locus YJL092W, strain hpr5, hits give low values 1.02 | locus YJL095W, strain BCK1 (second series), hits give low values 1.02 | locus YJL095W, strain BCK1, hits give low values 1.01 and 0.999 | locus YJL115W, strain asf1, hits give low values 1.02 | locus YJL129C, strain trk1, hits give low values 1.03 | locus YJL134W, strain LCB3, hits give low values 0.995 | locus YJL154C, strain vps35, hits give low values 1.03 | locus YJL164C, strain tpk1, hits give low values 1.02 | locus YJL166W, strain qcr8, hits give low values 1.03 | locus YJL168C, strain set2, hits give low values 1.01 | locus YJL187C, strain SWE1 (second series), hits give low values 1 | locus YJL187C, strain SWE1, hits give low values 1.01 | locus YJR043C, strain POL32, hits give low values 1

Source: PubChem BioAssay AID1159580 (chemical genetic matrix, 2015)
